Data on 6 compounds can be found in PubChem BioAssay (NCATS).

Each structure is given as a SMILES string. Records with an inconclusive call do not appear. Activity calls are given as the source filed them. The call rests on the fitted dose curve; in most records, active means well fitted curve in the direction sought with a large enough effect; inconclusive means small, poorly fitted or top-dose-only effect, or another doubt; inactive means no such curve, though single readings can be large; an effect the other way counts as inactive or inconclusive.

The nature of experiment [1]: qHTS of pediatric cancer cell lines to identify multiple opportunities for drug repurposing: Primary screen for A673 cells (AID 1347092). Further: nearly all actives have a fitted effect of over 45% in size. Further: potency means the concentration at half of the fitted maximal effect. In short, it runs like this:
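Cell viability of A673 measured by CellTiter-Glo ATP luminescence after 48 hours compound exposure. Dilution series spanned 0.78 nM to 46 µM (MIPE, 11-point) or 0.59 nM to 46 µM (NPC, 8-point); bortezomib 2.3 uM positive control.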
In general terms: In qHTS, concentration-response curves come from the screen itself.

The nature of experiment [2]: qHTS of pediatric cancer cell lines to identify multiple opportunities for drug repurposing: Primary screen for SK-N-MC cells (AID 1347093). Further: potency means the concentration at half of the fitted maximal effect. In outline: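 Metabolically active cells were quantified by ATP-dependent luminescence (CellTiter-Glo, 15 min at room temperature) following 48 h treatment. Cells had been plated at 500-1,000 per well and settled for 5 h beforehand.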

The nature of experiment [3]: qHTS of pediatric cancer cell lines to identify multiple opportunities for drug repurposing: Primary screen for BT-37 cells (AID 1347094). Further: potency means the concentration at half of the fitted maximal effect. In short, it runs like this:
(§1)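 Readout: CellTiter-Glo luminescence, 48 h treatment. Controls DMSO (neutral) and bortezomib 2.3 µM final (positive). Potency and efficacy taken from primary-screen concentration-response curves.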

Experiment [4] in a line: qHTS of pediatric cancer cell lines to identify multiple opportunities for drug repurposing: Primary screen for NB-EBc1 cells (AID 1347095). Further: potency means the concentration at half of the fitted maximal effect. In short, it runs like this:
as §1

Experiment [5] can be described thus: qHTS of pediatric cancer cell lines to identify multiple opportunities for drug repurposing: Primary screen for Saos-2 cells (AID 1347097). Further: nearly all actives have a fitted effect of over 40% in size. Further: potency means the concentration at half of the fitted maximal effect. In short, it runs like this: as §1
Experiment [6] in a line: qHTS of pediatric cancer cell lines to identify multiple opportunities for drug repurposing: Primary screen for SK-N-SH cells (AID 1347098). Further: nearly all actives have a fitted effect of over 65% in size. Further: potency means the concentration at half of the fitted maximal effect. In outline:
(§2)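 Cells (500-1,000/well) rested 5 h, then received compounds for 48 h; metabolically active cells were measured by CellTiter-Glo luminescence. Final concentrations spanned up to 46 µM (MIPE, 11-point) or 0.59 nM-46 µM (NPC, 8-point) in primary screens, 11-point in follow-ups.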

Experiment [7] can be described thus: qHTS of pediatric cancer cell lines to identify multiple opportunities for drug repurposing: Primary screen for OHS-50 cells (AID 1347103). Further: nearly all actives have a fitted effect of over 40% in size. Further: potency means the concentration at half of the fitted maximal effect. In outline:
as §2

The nature of experiment [8]: qHTS of pediatric cancer cell lines to identify multiple opportunities for drug repurposing: Primary screen for RD cells (AID 1347104). Further: nearly all actives have a fitted effect of over 55% in size. Further: potency means the concentration at half of the fitted maximal effect. In outline:
as §1

A short description of experiment [9]: qHTS of pediatric cancer cell lines to identify multiple opportunities for drug repurposing: Primary screen for MG 63 (6-TG R) cells (AID 1347105). Further: potency means the concentration at half of the fitted maximal effect; nearly all actives have a fitted effect of over 50% in size. In short, it runs like this:
as §1

A short description of experiment [10]: qHTS of pediatric cancer cell lines to identify multiple opportunities for drug repurposing: Primary screen for Rh41 cells (AID 1347108). Further: nearly all actives have a fitted effect of over 70% in size. Further: potency means the concentration at half of the fitted maximal effect. In outline:
as §1

The nature of experiment [11]: qHTS of pediatric cancer cell lines to identify multiple opportunities for drug repurposing: Primary screen for NB1643 cells (AID 1347099). Further: nearly all actives have a fitted effect of over 50% in size. Further: potency means the concentration at half of the fitted maximal effect. In short, it runs like this: as §1
The nature of experiment [12]: qHTS of pediatric cancer cell lines to identify multiple opportunities for drug repurposing: Primary screen for LAN-5 cells (AID 1347100). Further: potency means the concentration at half of the fitted maximal effect. In outline: as §2
A short description of experiment [13]: qHTS of pediatric cancer cell lines to identify multiple opportunities for drug repurposing: Primary screen for Rh18 cells (AID 1347102). Further: nearly all actives have a fitted effect of over 65% in size. Further: potency means the concentration at half of the fitted maximal effect. In short, it runs like this:
as §2

Experiment [14] is described as follows: qHTS of pediatric cancer cell lines to identify multiple opportunities for drug repurposing: Primary screen for Rh30 cells (AID 1347107). Further: nearly all actives have a fitted effect of over 75% in size. Further: potency means the concentration at half of the fitted maximal effect. In short, it runs like this:
as §2

The nature of experiment [15]: qHTS of pediatric cancer cell lines to identify multiple opportunities for drug repurposing: Confirmatory screen for NB1643 cells (AID 1347109). Further: nearly all actives have a fitted effect of over 45% in size. Further: potency means the concentration at half of the fitted maximal effect. In short, it runs like this: as §2
Experiment [16] is described as follows: qHTS of pediatric cancer cell lines to identify multiple opportunities for drug repurposing: Confirmatory screen for A673 cells (AID 1347110).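 Further: potency means the concentration at half of the fitted maximal effect; cells exposed to compound for 48 h before the viability read; nearly all actives have a fitted effect of over 65% in size.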 In outline:
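Viability was read as ATP luminescence (CellTiter-Glo) after 48 h of compound exposure at 37 C in A673 cells seeded at 500-1,000/well. Titrations reached 46 uM final, with 11 points in the confirmatory screen. Concentration-response curves were fitted directly.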

A short description of experiment [17]: qHTS of pediatric cancer cell lines to identify multiple opportunities for drug repurposing: Confirmatory screen for SK-N-MC cells (AID 1347111).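 Further: potency means the concentration at half of the fitted maximal effect; cells exposed to compound for 48 h before the readout; nearly all actives have a fitted effect of over 70% in size.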 In short, it runs like this: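 Seed 500-1,000 cells/well; rest 5 h at 37 degrees C. Pin-transfer compounds, 11-point titration. Incubate 48 h. Add CellTiter-Glo, 15 min RT, read luminescence.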
The nature of experiment [18]: qHTS of pediatric cancer cell lines to identify multiple opportunities for drug repurposing: Primary screen for BT-12 cells (AID 1347101). Further: nearly all actives have a fitted effect of over 25% in size. Further: potency means the concentration at half of the fitted maximal effect. In short, it runs like this: as §2
Experiment [19] in a line: qHTS of pediatric cancer cell lines to identify multiple opportunities for drug repurposing: Primary screen for control Hh wild type fibroblast cells (AID 1347106).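 Further: series mostly up to about 46 µM; a drop in luminescence marks cytotoxicity and a rise apparent proliferation; nearly all actives have a fitted effect of over 55% in size.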 In outline: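 Viability after 48 h compound treatment at 37C, 500-1,000 cells/well, read as ATP luminescence with CellTiter-Glo. Primary screens used 11-point (MIPE, 0.78 nM-46 µM) or 8-point (NPC, 0.59 nM-46 µM) final concentrations; follow-up screens used 11-point dilutions.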

Take `CCNC(=O)Nc1ccc(-c2nc3c(c(N4CCOC[C@H]4C)n2)CCN(C2COC2)C3)cc1`: the Potency in [1] was 1480 nM (active); in experiment [2], 209 nM (active); in experiment [3], 1720 nM (active); in [4], 1180 nM (active); in experiment [5], 4690 nM (active); in [6], 17100 nM (active). Also, the Potency is 485 nM (active) in [7], 1050 nM (active) in experiment [8], 743 nM (active) in experiment [9] and 1480 nM (active) in experiment [10].

In the case of `C=CCNC1=C2C[C@@H](C)C[C@H](OC)[C@@H](O)[C@@H](C)C=C(C)[C@H](OC(N)=O)[C@@H](OC)C=CC=C(C)C(=O)NC(=CC1=O)C2=O`, the Potency in experiment [1] was 1480 nM (active); in experiment [2] it was 1660 nM (active); in experiment [3] it was 193 nM (active); in experiment [4], 1480 nM (active); in experiment [5], 1660 nM (active); in experiment [6], 2410 nM (active). The Potency in experiment [11] is 1480 nM (active); in [12], 2090 nM (active); in experiment [13], 833 nM (active); in [7], 1220 nM (active); in [8] it was 235 nM (active); in experiment [9] it was 23500 nM (active). Also, the Potency in [14] was 13200 nM (active); in experiment [10], 3720 nM (active); in experiment [15], 1170 nM (active); in [16], 1170 nM (active); in experiment [17], 2330 nM (active).

For the compound `CC[C@]12C=CCN3CC[C@@]4(c5cc([C@@]6(C(=O)OC)C[C@H]7C[C@@H](C(C)(F)F)CN(Cc8c6[nH]c6ccccc86)C7)c(OC)cc5N(C)[C@H]4[C@@](O)(C(=O)OC)[C@H]1OC(C)=O)[C@@H]32`, the Potency is 4.7 nM (active) in [1]; 3 nM (active) in [2]; 27.3 nM (active) in experiment [3]; 11.8 nM (active) in experiment [4]; 8.3 nM (active) in [5]; 132 nM (active) in [11]. Further, the Potency is 5.3 nM (active) in experiment [12]; 34.3 nM (active) in experiment [18]; 19.3 nM (active) in [7]; 5.9 nM (active) in experiment [8]; 522 nM (active) in experiment [16]; 9270 nM (active) in [17]. The Potency result in experiment [14] and in experiment [15] was “inactive” each time.

Take `CNC(=O)c1cccc(-c2ccc3c(N4CCOC[C@H]4C)nc(N4CCOC[C@H]4C)nc3n2)c1`: the Potency is 148 nM (active) in experiment [1]; 14.8 nM (active) in experiment [2]; 122 nM (active) in [3]; 132 nM (active) in [4]; 833 nM (active) in experiment [5]; 4180 nM (active) in experiment [12]. The Potency is 332 nM (active) in experiment [13]; 68.5 nM (active) in [7]; 148 nM (active) in experiment [8]; 29.6 nM (active) in experiment [9]; 118 nM (active) in experiment [10]; 1470 nM (active) in experiment [16]. Besides, in experiment [17], the Potency was 1040 nM (active).

For `CC(C)(C)[N+]([O-])=Cc1ccc(S(=O)(=O)O)cc1S(=O)(=O)O`, the Potency result in experiment [1], in experiment [2], in [3], in experiment [4], in experiment [5] and in experiment [6] was “inactive” in each case. In addition, the Potency entry in experiment [11], in experiment [12], in experiment [18], in experiment [13], in [7] and in experiment [8] was “inactive” in each case. Further, the Potency entry in [19], in experiment [14] and in experiment [10] was “inactive” throughout.

`CNC(=O)Nc1ccc(-c2nc(N3CC4CCC(C3)O4)c3cnn(C4CCC5(CC4)OCCO5)c3n2)cc1`: the Potency in experiment [1] was 372 nM (active); in experiment [2], 2.6 nM (active); in [3], 30.6 nM (active); in experiment [4] it was 132 nM (active); in experiment [5], 209 nM (active); in [12], 6620 nM (active). The Potency was 21.7 nM (active) in experiment [7]; 52.6 nM (active) in experiment [8]; 11.8 nM (active) in [9]; 11800 nM (active) in experiment [14]; 41.8 nM (active) in experiment [10]; 1040 nM (active) in [16]. Also, the Potency in experiment [17] was 585 nM (active). Further, in experiment [11], the Potency entry was “inactive”.
